Data on four molecules can be found in PubChem BioAssay.

Values joined by “and” are separate entries in the source; they are usually repeats but may differ in a detail not shown here. Identical values can stand only once. Inconclusive results are not listed. Active and inactive are the calls of the source.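 How the source made its calls, unless noted: active means normalized viability below 100% at a tested concentration; inactive means the rest.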

Test [1] is described as follows: viability loss in pontine glioma line – cell-based, SU-DIPG-XVII, MIPE5.0, CellTiter-Glo, qHTS, dose response (AID 1347060; cut-off not given, nearly all actives have AC50 up to about 26 µM;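 on AC50: cells exposed to compound for 48 hours before viability readout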). The following applies: CellTiter-Glo ATP luminescence. On the technique in general: In ATP-based viability assays light output follows the ATP content of the culture.
Test [2] can be described thus: viability loss in pontine glioma line – cell-based, SU-DIPG-XIII, MIPE4.0, CellTiter-Glo, qHTS, dose response (AID 1347061; cut-off not given, nearly all actives have AC50 up to about 37 µM;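 further: cells exposed to compound for 48 hours before readout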). The conditions noted are these: CellTiter-Glo ATP luminescence.
Test [3] is described as follows: viability loss in pontine glioma line – cell-based, JHH-DIPG-1, MIPE4.0, CellTiter-Glo, qHTS, dose response (AID 1347062; cut-off not given, nearly all actives have AC50 up to about 27 µM;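 on AC50: cells exposed to compound for two days before readout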). The conditions noted are these: JHH-DIPG-1 viability, CellTiter-Glo ATP luminescence.
Test [4] is described as follows: viability loss in pontine glioma line – cell-based, SU-DIPG-IV, MIPE4.0, CellTiter-Glo, qHTS, dose response (AID 1347063; cut-off not given, nearly all actives have AC50 up to about 30 µM;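 further: compound exposure lasted 48 hours before the viability readout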). The following applies: CellTiter-Glo ATP luminescence.
The nature of test [5]: viability loss in pontine glioma line – cell-based, SU-DIPG-XIII, MIPE5.0, CellTiter-Glo, qHTS, dose response (AID 1347064; cut-off not given, nearly all actives have AC50 up to about 23 µM;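 on AC50: cells exposed to compound for 48 hours before the viability read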). The following applies: CellTiter-Glo ATP luminescence.
Test [6] in a line: viability loss in pontine glioma line – cell-based, SU-DIPG-XXV, MIPE5.0, CellTiter-Glo, qHTS, dose response (AID 1347065; cut-off not given, nearly all actives have AC50 up to about 26 µM;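 further: cells exposed to compound for 48 hours before ATP readout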). The following applies: CellTiter-Glo ATP luminescence.
A short description of test [7]: growth inhibition of DIPG cells – cell-based, MIPE4.0 library, CellTiter-Glo luminescence, qHTS (AID 1347066; cut-off not given, nearly all actives have AC50 up to about 30 µM;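 further: cells exposed to compound for 48 hours before readout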). The conditions noted are these: SU-DIPG-VI viability, CellTiter-Glo ATP luminescence.
Test [8] in a line: JHH-DIPG-1 glioma cell viability, MIPE5.0 library, CellTiter-Glo luminescence, qHTS (AID 1347067; cut-off not given, nearly all actives have AC50 up to about 26 µM;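 further: cells exposed to compound for 48 hours before readout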). The following applies: JHH-DIPG-1 glioma viability, CellTiter-Glo ATP luminescence.
Test [9] in a line: growth inhibition of DIPG cells – cell-based, MIPE5.0 library, qHTS (AID 1347068; cut-off not given, nearly all actives have IC50 up to about 30 µM;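 on IC50: cells exposed to compound for 48 hours before viability readout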). The conditions noted are these: SU-DIPG-XXV viability.
A short description of test [10]: viability loss with induced miR-34 in A549 – imaging, A549 dox-inducible miR-34, nuclei and caspase counts, primary screen (AID 1347080;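 active means compounds whose cell count with miR-34 switched on is under 0.7 times the count with it off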). The following applies: A549 miR-34 inducible, Hoechst nuclei count, 48 h.
Test [11] can be described thus: compounds altering HSF1 focus formation in cells – imaging, Selleck Cancer Library (AID 1347162; in the data active means plate-normalised HSF1 focus index below about 0.46). The conditions noted are these: human cells, HSF1 nuclear foci imaging, at 10 µM; SSMD: measured here: HSF1 foci SSMD mean; cell count: measured here: cell number; plate-normalised HSF1 focus index: stronger effect = lower value.
The nature of test [12]: MELAS cybrid and Rieske KO viability enhancers – cell-based, MELAS cybrids, Rieske KO mouse fibroblasts, CellTiter-Glo, primary screen (AID 1508586;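 active means mean z-score across replicates of 1.96 or higher in either the MELAS or the Rieske mutant cell line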;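 further: z relative to plate mean and SD of compound and empty wells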). The conditions noted are these: low glucose.
Test [13] can be described thus: drug combination growth inhibition, ovarian cancer – cell-based, oncology-focused library, rucaparib conditional, profiling panel (AID 1508598). The conditions noted are these: patient-derived ovarian cancer cells, CellTiter-Glo viability, 144 h, stronger effect = lower value.
Test [14] can be described thus: galactose survival enhancers in mitochondrial complex I cybrids – cell-based, galactose medium, ATP luminescence, primary screen (AID 1645843;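 active means z-score of at least 1.8 in each of two replicates, scored against plate mean and spread of sample wells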;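 further: positive z means more ATP and so rescue of galactose-driven cybrid death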). The conditions noted are these: complex I mutant cybrid cells, 72 h, stronger effect = higher value.

On to `O=C(Nc1ccccc1Br)N[C@@H]1CCN(c2ccc(C(F)(F)F)cn2)C1`, for which the call in [1], in [2], in test [3], in test [4], in [5] and in test [6] was inactive. The molecule was classed as inactive in test [7], in test [8] and in test [9].
On to `O=C(O)[C@@H](c1ccc(OCc2ccc3ccccc3n2)cc1)C1CCCC1`, for which the result in test [1], in test [2], in [3], in [4], in test [5] and in test [6] was inactive. Besides, the outcome in test [7], in test [8] and in test [9] was inactive.
In general, AC50 refers to the concentration giving half of the maximal activity seen. As usually defined, the IC50 is the point on the concentration scale where inhibition reaches its midpoint. What is called viability is a read-out of living cells in per cent, often relative to untreated cells. `CS(=O)(=O)c1cccc(CNc2nc(Nc3ccc4c(c3)CCC(=O)N4)ncc2C(F)(F)F)c1`: the AC50 was 6.61 µM (active) in test [1]; 18.7 µM (active) in [2]; 16.6 µM (active) in test [3]; 18.7 µM (active) in test [4]; 8.33 µM (active) in test [5]; 4.68 µM (active) in test [6]. The AC50 was 16.6 µM (active) in test [7] and 2.35 µM (active) in [8]. Further, the IC50 in test [9] was 8.33 µM (active). In addition, the fold change in test [10] (stronger effect = lower value, cell number ratio, induced over uninduced) was 0.913 (inactive) and 0.835 (inactive); in test [10] (measured here: relative caspase fold change +Dox/-Dox) it was 0.606 and 1.43. The cell count is 1320 and 1930 in test [10] (measured here: total cells with miR-34 induction, stronger effect = lower value); 1440 and 2320 in test [10] (measured here: total cells without miR-34 induction); 7540 in [11]. Further, in [11], the SSMD is -1.44. For the same molecule, in test [11], the plate-normalised HSF1 focus index is 0.911 (inactive). For the same molecule, the z-score in test [12] (MELAS cybrid survival, CellTiter-Glo 48 h, stronger effect = higher value) was -0.299 (inactive); in test [12] (Rieske KO mouse fibroblast survival, CellTiter-Glo 72 h), -0.256; in test [14], -0.545 (inactive). For the same molecule, the viability is 98.4% (active) in [13] (at 0.000305 µM, OCI-C5x cells, with rucaparib 10 µM, 100% = cells with rucaparib alone); 109% (inactive) in test [13] (at 0.000305 µM, OCI-C5x cells, without rucaparib); 88.7% (active) in [13] (at 0.000305 µM, OCI-P5x cells, with rucaparib 20 µM, 100% = cells with rucaparib alone); 101% (inactive) in [13] (at 0.000305 µM, OCI-P5x cells, without rucaparib); 108% (inactive) in test [13] (at 0.00122 µM, OCI-C5x cells, with rucaparib 10 µM, 100% = cells with rucaparib alone); 114% (inactive) in test [13] (at 0.00122 µM, OCI-C5x cells, without rucaparib). Also, the viability in test [13] (at 0.00122 µM, OCI-P5x cells, with rucaparib 20 µM, 100% = cells with rucaparib alone) was 84.8% (active); in test [13] (at 0.00122 µM, OCI-P5x cells, without rucaparib), 106% (inactive); in [13] (at 0.00488 µM, OCI-C5x cells, with rucaparib 10 µM, 100% = cells with rucaparib alone) it was 113% (inactive); in test [13] (at 0.00488 µM, OCI-C5x cells, without rucaparib), 112% (inactive); in test [13] (at 0.00488 µM, OCI-P5x cells, with rucaparib 20 µM, 100% = cells with rucaparib alone), 93.9% (active); in test [13] (at 0.00488 µM, OCI-P5x cells, without rucaparib), 109% (inactive). Also, the viability was 104% (inactive) in test [13] (at 0.0195 µM, OCI-C5x cells, with rucaparib 10 µM, 100% = cells with rucaparib alone); 109% (inactive) in test [13] (at 0.0195 µM, OCI-C5x cells, without rucaparib); 91.7% (active) in test [13] (at 0.0195 µM, OCI-P5x cells, with rucaparib 20 µM, 100% = cells with rucaparib alone); 108% (inactive) in [13] (at 0.0195 µM, OCI-P5x cells, without rucaparib); 102% (inactive) in test [13] (at 0.0781 µM, OCI-C5x cells, with rucaparib 10 µM, 100% = cells with rucaparib alone); 109% (inactive) in test [13] (at 0.0781 µM, OCI-C5x cells, without rucaparib). Besides, the viability in test [13] (at 0.0781 µM, OCI-P5x cells, with rucaparib 20 µM, 100% = cells with rucaparib alone) is 88% (active); in test [13] (at 0.0781 µM, OCI-P5x cells, without rucaparib), 112% (inactive); in test [13] (at 0.313 µM, OCI-C5x cells, with rucaparib 10 µM, 100% = cells with rucaparib alone), 108% (inactive); in test [13] (at 0.313 µM, OCI-C5x cells, without rucaparib), 116% (inactive); in test [13] (at 0.313 µM, OCI-P5x cells, with rucaparib 20 µM, 100% = cells with rucaparib alone) it was 93.7% (active); in test [13] (at 0.313 µM, OCI-P5x cells, without rucaparib) it was 115% (inactive). The viability was 113% (inactive) in test [13] (at 1.25 µM, OCI-C5x cells, with rucaparib 10 µM, 100% = cells with rucaparib alone); 116% (inactive) in [13] (at 1.25 µM, OCI-C5x cells, without rucaparib); 75.9% (active) in test [13] (at 1.25 µM, OCI-P5x cells, with rucaparib 20 µM, 100% = cells with rucaparib alone); 107% (inactive) in [13] (at 1.25 µM, OCI-P5x cells, without rucaparib); 56.8% (active) in test [13] (at 5 µM, OCI-C5x cells, with rucaparib 10 µM, 100% = cells with rucaparib alone); 59.8% (active) in [13] (at 5 µM, OCI-C5x cells, without rucaparib). For the same molecule, the viability in test [13] (at 5 µM, OCI-P5x cells, with rucaparib 20 µM, 100% = cells with rucaparib alone) was 44.7% (active); in [13] (at 5 µM, OCI-P5x cells, without rucaparib), 74.7% (active).
`CCOC(=O)/C=C/[C@H](C[C@@H]1CCNC1=O)NC(=O)[C@@H](CC(=O)[C@@H](NC(=O)c1cc(C)on1)C(C)C)Cc1ccc(F)cc1`: the outcome in test [1], in test [2], in [3], in [4], in [5] and in test [6] was inactive. In addition, the result in test [7], in test [8] and in [9] was inactive.
